High-throughput results from PubChem BioAssay.
Most compounds without a hit are left out; they make up all but 3.2% or so of the library.
Sm TGR block: blocks Schistosoma mansoni thioredoxin glutathione reductase | Potency, µM (series often up to 114 µM), hits mostly inhibitors | Q962Y6 | AID 485364 | actives 3% (n = 360,000) | purified TGR, DTNB reduction, TNB absorbance 405 nm; also: nearly all actives have a fitted effect of over 60% in size
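First, TGR (20 nM dispensed) and NADPH were mixed with compound. Second, a 15 min room-temperature incubation followed. Third, further NADPH and then DTNB were added to start the reaction. Finally, TNB absorbance was monitored kinetically.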
AmpC inh no detg: blocks E. coli AmpC beta-lactamase in detergent-free assay | AmpC nitrocefin hydrolysis, absorbance 480 nm, 0.0001% Triton | Potency, µM (series often up to 57.1 µM), actives largely listed as inhibitors | actives 0.52% (n = 330,000) | AID 485341; also: nearly all actives have a fitted effect of over 20% in size
Target sequence (P00811 whole entry, looked up): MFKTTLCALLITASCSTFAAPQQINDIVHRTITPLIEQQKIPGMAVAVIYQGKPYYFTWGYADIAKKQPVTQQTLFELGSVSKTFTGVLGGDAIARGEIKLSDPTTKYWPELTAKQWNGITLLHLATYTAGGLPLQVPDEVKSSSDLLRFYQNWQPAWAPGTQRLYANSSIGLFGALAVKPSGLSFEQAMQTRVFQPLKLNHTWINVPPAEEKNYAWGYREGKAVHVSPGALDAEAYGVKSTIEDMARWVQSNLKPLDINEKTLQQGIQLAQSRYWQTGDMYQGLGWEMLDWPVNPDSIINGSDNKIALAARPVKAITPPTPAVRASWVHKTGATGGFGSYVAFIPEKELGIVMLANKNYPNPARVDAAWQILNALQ
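20 mM phosphate pH 7.0 + 0.01% (detergent screen) or 0.0001% Triton X-100; 5.3 nM AmpC reagent; cpd preinc 15 min RT; nitrocefin (800 uM stock) to start; A480 q20 s × 4 min; Activity was normalised to no-enzyme and no-compound control wells.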
AmpC inh detg: AmpC beta-lactamase inhibition with detergent present | P00811 | AmpC hydrolysis of nitrocefin, absorbance 480 nm, 0.01% Triton | Potency, µM (series often up to 114 µM), hits mostly inhibitors | actives 0.041% (n = 370,000); also: nearly all actives have a fitted effect of over 25% in size
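AmpC (5.3 nM in the dispensed reagent) in 20 mM phosphate pH 7.0 with 0.01% (detergent screen) or 0.0001% Triton X-100 was preincubated with compounds for 15 min at room temperature. Nitrocefin was then added from an 800 uM solution, and hydrolysis was followed at 480 nm.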
RE007 growth inh: less growth of the S. pombe RE007 Vpr strain | S. pombe RE007 Vpr strain, BacTiter-Glo ATP luminescence, 24 h | Potency, µM (top dose mostly 92.2 µM), hits mostly inhibitors | actives 0.21% (n = 360,000); active = well fitted falling curve with a large enough effect; inconclusive = small, poorly fitted or top-dose-only effect; inactive = no such curve, though single readings can be large or run the other way; also: nearly all actives have a fitted effect of over 50% in size
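Fission yeast strain RE007, carrying one chromosomally integrated HIV-1 vpr copy, was seeded at OD 0.01 in PMG+AL medium with 23 nL pinned compound. After 24 h at 30 °C and 99% humidity, viability was read by BacTiter-Glo luminescence.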
AMA1 RON2 block: disrupts binding of P. falciparum AMA1 to RON2 | AlphaScreen AMA1-biotinylated RON2 peptide binding | Potency, µM (series often up to 58.2 µM), hits mostly inhibitors | actives 0.2% (n = 360,000) | AID 720542; also: nearly all actives have a fitted effect of over 45% in size
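AMA1 (3D7) with his tag at 25 nM final met compounds first, then biotinylated RON2 peptide at 25 nM; detection used donor plus acceptor beads, 10 µg/mL apiece, read by AlphaScreen after 30 min at room temperature.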
Each line names hits and unclear results; the compound was inactive in the other large screens. Unless noted, calls follow the shape of the dose curve; as a rule, active = well fitted curve in the direction sought with a large enough effect; inconclusive = small, poorly fitted or top-dose-only effect, or another doubt; inactive = no such curve, though single readings can be large; an effect the other way counts as inactive or inconclusive.

CCOC(=O)c1ccc2c(c1)C1C=CCC1C(C(=O)O)N2 (centres undefined)	Sm TGR block 7.94µM, AmpC inh detg inconclusive (no result: RE007 growth inh, AMA1 RON2 block)
O=S(=O)(Nc1cccc(-c2ccc(N3CCCCC3)nn2)c1)c1cccs1	none (no result: AmpC inh no detg, RE007 growth inh, AMA1 RON2 block)
CN(C(=O)CC1C(=O)NCCN1Cc1c(F)cccc1Cl)C1CCOCC1 (centres undefined)	Sm TGR block 50.1µM
O=c1cc(CO)oc(C(Nc2ccccn2)c2ccsc2)c1O (centres undefined)	Sm TGR block 11µM (no result: RE007 growth inh, AMA1 RON2 block)
COc1ccc(CNC(=O)CCS(=O)(=O)c2ccc3c(c2)NC(=O)CS3)cc1	Sm TGR block 12.6µM
O=C(CC(Nc1ccc(Cl)cc1)C(=O)O)c1ccccc1 (centres undefined)	Sm TGR block 0.708µM
COc1ccc(C2=NOC(C(=O)Nc3ccc4c(c3)OCCO4)C2)cc1OC (centres undefined)	Sm TGR block 31.6µM
C#CCOCCOCCOCCNc1nc(N2CCN(C(=O)CCCCCCCCCCNC(=O)[C@H](CO)n3cc(CCCSC)nn3)CC2)nc(N2CCN(C(=O)CCCCCCCCCCNC(=O)[C@@H]([C@H](C)O)n3cc(C)nn3)CC2)n1	Sm TGR block 44.7µM (no result: RE007 growth inh, AMA1 RON2 block)
CCCCC(CC)CNC(=O)CN(C)S(=O)(=O)c1ccc2c(c1)c(=O)n(C)c(=O)n2C (centres undefined)	none (no result: AmpC inh no detg, RE007 growth inh, AMA1 RON2 block)
CC1CCN(S(=O)(=O)c2ccc(N3CCCCS3(=O)=O)cc2)CC1	none (no result: AmpC inh no detg, RE007 growth inh, AMA1 RON2 block)
Clc1ccc(OCc2nn3c(-c4ccco4)nnc3s2)cc1	Sm TGR block 31.6µM
Cc1cccc(N2CCN(C(=O)c3cc4ccc5cccnc5c4[nH]3)CC2)c1C	none (no result: AmpC inh no detg, RE007 growth inh, AMA1 RON2 block)
COc1ccc(C(NC(=O)c2ccco2)c2ccc(OC)c(OC)c2)cc1OC	AmpC inh detg inconclusive
COc1ccc(OC)c(CNC(=O)C(C)n2c(C)c3cnn(-c4ccccc4)c(=O)c3c2C)c1 (centres undefined)	none (no result: AmpC inh no detg, RE007 growth inh, AMA1 RON2 block)
CN(C)CCCNC(=S)N(CCN(C)C)Cc1cc2cc3c(cc2[nH]c1=O)OCCO3	Sm TGR block 44.7µM
O=C(CC(Nc1cccc(Cl)c1Cl)C(=O)O)c1ccccc1 (centres undefined)	none (no result: Sm TGR block)
O=C1CC(NNc2ccccc2)C(=O)N1c1ccc(N2CCCCC2)cc1 (centres undefined)	Sm TGR block 44.7µM, AMA1 RON2 block inconclusive
COc1cc(OC)cc(C(=O)NC(=S)NCc2ccco2)c1	Sm TGR block inconclusive
CC(C)CNC(=S)NC(=O)c1ccc(F)cc1	Sm TGR block 31.6µM
O=C(/C=C/c1c(F)cccc1Cl)Nc1ncccn1	none
c1nc(NCCN2CCOCC2)c2sc3nc(N4CCOCC4)c4c(c3c2n1)CCC4	Sm TGR block 45µM, AmpC inh detg inconclusive
Cc1ccc([N+](=O)[O-])cc1NC(=S)NC(=O)C(C)(C)C	Sm TGR block 44.7µM
Cc1sc2c(c1C)c(=O)n(-c1ccc(Cl)cc1)c(=O)n2Cc1cc(=O)n2cc(Br)ccc2n1	none (no result: AmpC inh no detg, RE007 growth inh, AMA1 RON2 block)
Cc1ccc(-c2nc3ncccc3o2)cc1NC(=O)c1ccc(-c2cccc(Cl)c2C)o1	none (no result: AmpC inh no detg, RE007 growth inh, AMA1 RON2 block)
c1coc(-c2nn3c(-c4ccco4)nnc3s2)c1	Sm TGR block 14.1µM
COc1ccc(CC(=O)Nc2ccc(S(=O)(=O)N(C)C3CCN(C)CC3)cc2)cc1	none
O=C(NCc1ccco1)C1CCCN(S(=O)(=O)c2ccc(-n3cnnn3)cc2)C1 (centres undefined)	Sm TGR block 20µM, AmpC inh detg inconclusive
CN1CCc2c(sc3c2C(=O)NC(c2ccccc2)N3)C1 (centres undefined)	none
Cc1c(-c2ccc(Cl)cc2)[n+](=O)c2c(n1[O-])CCCC2	none
CCCCN1C(=O)CN(C2CCCCCC2)C(=O)C1c1ccc(OCC)c(OC)c1 (centres undefined)	none (no result: AmpC inh no detg, RE007 growth inh, AMA1 RON2 block)
CCNC(=S)NNC(=O)c1cc(-c2ccc(OC)cc2)nc2ccccc12	AmpC inh detg inconclusive, RE007 growth inh 17.8µM
Cc1ccc(C(=O)O)cc1NC(=S)NC(=O)C(c1ccccc1)c1ccccc1	Sm TGR block 56.2µM
O=c1oc2ccccc2c(N2CCCC2)c1CN1CCCC1	Sm TGR block 35µM
O=C(CSc1nc2c([nH]c3ccccc32)c(=O)n1-c1ccc(F)cc1)NCc1ccccc1	none (no result: AmpC inh no detg, RE007 growth inh, AMA1 RON2 block)
Cc1cc(C)c(NC(=O)c2cc(C)nc3c2c(C)nn3-c2cccc(F)c2)c(C)c1	none (no result: AmpC inh no detg, RE007 growth inh, AMA1 RON2 block)
Oc1ccc(Cl)cc1/C=N/c1nccs1	Sm TGR block 20µM
Cc1ccnc(NC(=O)c2cc3ccccc3oc2=O)c1	none
Cn1nnnc1SCCCNCc1cc(Cl)ccc1OCc1ccccc1	none (no result: AmpC inh no detg, RE007 growth inh, AMA1 RON2 block)
COc1cc(NC(=O)N2CCC3(CC2)Nc2ccccc2-n2cccc23)cc(OC)c1OC	none (no result: AmpC inh no detg, RE007 growth inh, AMA1 RON2 block)
COC(=O)C1=C(c2ccc3ccccc3c2)C[C@@H]2CC[C@H]1N2C	none
CC[N+](C)(CC)CCCCOc1ccc2c(c1)C(=O)c1cc(OCCCC[N+](C)(CC)CC)ccc1-2	Sm TGR block 5.62µM, RE007 growth inh inconclusive
C#CCOCCOCCOCCNc1nc(N2CCN(C(=O)CCCCCCCCCCNC(=O)[C@H]([C@@H](C)CC)n3cc(CCCCCN)nn3)CC2)nc(N2CCN(C(=O)CCCCCCCCCCNC(=O)[C@H](CO)n3cc(CCCCCN)nn3)CC2)n1	Sm TGR block inconclusive, AmpC inh detg inconclusive
COc1ccccc1CNC(=O)CCCCn1c(=O)c2ccccc2n(Cc2ccccc2F)c1=O	none (no result: AmpC inh no detg, RE007 growth inh, AMA1 RON2 block)
CCCN(CCC)C(=O)Cn1c(=O)n(-c2cccc(C(F)(F)F)c2)c(=O)c2c(C)c(C)sc21	none (no result: AmpC inh no detg, RE007 growth inh, AMA1 RON2 block)
COc1cc(C(c2oc(CO)cc(=O)c2O)c2oc(CO)cc(=O)c2O)cc(OC)c1OC	none
Cc1cccc(CNC(=O)CCCN2C(=O)CCn3nc(-c4cccn4C)cc32)c1	none (no result: AmpC inh no detg, RE007 growth inh, AMA1 RON2 block)
O=C(CCN1CCc2ccccc21)c1ccc2c(c1)OCCO2	Sm TGR block inconclusive, AmpC inh detg inconclusive, RE007 growth inh inconclusive, AMA1 RON2 block inconclusive
Cc1ccc2c(c1)-c1c(cnn1CC(=O)N(Cc1ccco1)C1CCCCC1)CO2	AmpC inh no detg 50.1µM
CCN(CC)c1ccc2c(c1)oc(=O)c1c(Cl)cc(=O)oc12	Sm TGR block 6.31µM
